For two compounds, Potency results are on record in PubChem BioAssay AID602362 (National Center for Advancing Translational Sciences (NCATS), 2012).

Structures are written as SMILES. The list shows a part of the results. Results filed as inconclusive are left out. The source made the active and inactive calls. Calls come from the whole dose curve; as a rule, active = well fitted inhibition curve with a large enough effect; inconclusive = small, poorly fitted or top-dose-only effect; inactive = no such curve, though single readings can be large or run the other way.

The assay has as its target 4'-phosphopantetheinyl transferase Sfp (Bacillus subtilis (strain 168)) (UniProt P39135). The assay can be described thus: qHTS Assay for Inhibitors of Bacillus subtilis Sfp phosphopantetheinyl transferase (PPTase): Gel Based Assay. The conditions noted are these: purified Sfp PPTase, gel-based product detection. From the text:
The covalent attachment of a phosphopantetheinyl (4'-PP) arm to a variety of synthases and other proteins is a key posttranslational protein modification. The 4'-PP is installed on the proteins post-translationally from coenzyme A (CoA) on a conserved serine residue by action of phosphopantetheinyl transferase (PPTase) enzymes. Phosphopantetheinylation is essential for synthase activity, and removal of the PPTase gene precludes natural product synthesis in microorganisms, or in the case of fatty acid biosynthesis, renders the organism unviable. PPTase enzymes belong to a distinct structural superfamily. Within bacteria, these enzymes are grouped into two classes based upon primary structure, the AcpS-Type and Sfp-Type PPTases. […]
In search of small molecule Sfp-PPTase inhibitors, a fluorescence quenching assay was developed for detection of Bacillus subtilis Sfp-PPTase enzymatic activity in a miniaturized high-throughput format. […]
In this assay, compounds were evaluated by monitoring of fluorescence transfer to whole carrier protein substrates via polyacrylamide gel electrophoresis. […]
The SDS-PAGE based assay detects the direct incorporation of a fluorescent label into a carrier protein substrate. […] The images are analysed by fluorescent densometry using the ImageJ software package available from the NIH.
For `COc1ccnc(NC(=S)N2CCN(c3ncc(C(F)(F)F)cc3Cl)CC2)c1`, the Potency was 2.14 µM (active).

With `Cc1cc(C)nc(NC(=S)N2CCN(c3ccc(Cl)cc3C(F)(F)F)CC2)c1`, the Potency is 1.07 µM (active).
